Experimental data taken from PubChem BioAssay (Tox21).
Inconclusive results are not listed. The source made the active and inactive calls. Unless noted, the call rests on the fitted dose curve; in most records, active means well fitted curve in the direction sought with a large enough effect in the repeat runs; inconclusive means weak or mixed curves; inactive means no such curve, though single readings can be large; an effect the other way counts as inactive or inconclusive.

Legend:
[1] = qHTS assay to identify small molecule agonists of the peroxisome proliferator-activated receptor delta (PPARd) signaling pathway - cell viability counter screen (AID 743211); further: nearly all actives have a fitted effect of over 55% in size
Outline: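 In the same wells used for beta-lactamase reporter measurement, cytotoxicity is scored by CellTiter-Glo. HEK293H PPARd-bla cells receive compound for 17 h at 37C following a 5 h settling period.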

[2] = molecular target: Peroxisome proliferator-activated receptor delta (Homo sapiens) (UniProt Q03181); experiment: qHTS assay to identify small molecule agonists of the peroxisome proliferator-activated receptor delta (PPARd) signaling pathway (AID 743212; calls by dose curve;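 further: HEK293H cells with PPARd UAS beta-lactamase reporter GeneBLAzer system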)
Outline: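 Beta-lactamase reporter readout: a ratiometric FRET signal from the LiveBLAzer substrate after 2 h at room temperature. Compound exposure at 37 °C in PPARδ-bla HEK293H cells driven by an upstream activator sequence.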

[3] = molecular target: Peroxisome proliferator-activated receptor delta (Homo sapiens) (UniProt Q03181); experiment: qHTS assay to identify small molecule antagonists of the peroxisome proliferator-activated receptor delta (PPARd) signaling pathway (AID 743215; active means well fitted inhibition curve with a large enough effect in the signal ratio in the repeat runs, not every such curve was filed as active; the % refers to the signal ratio;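 further: cells stimulated with agonist L165041 at 300 nM final during compound exposure; series mostly up to about 62 µM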)
Outline: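 Here, a reporter line (HEK293H, beta-lactamase under a UAS) measures PPARd signaling. Compounds are tested against agonist L165041 at 300 nM final concentration over 17 h at 37 C, with fluorescence read after substrate.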

[4] = molecular target: Bile acid receptor (Homo sapiens) (UniProt Q96RI1); experiment: qHTS assay to identify small molecule antagonists of the farnesoid-X-receptor (FXR) signaling pathway (AID 743217; active means well fitted inhibition curve with a large enough effect in the signal ratio in the repeat runs, not every such curve was filed as active; the % refers to the signal ratio)
Outline: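 Test compounds are pin-transferred onto FXR-bla HEK 293T cells, then chenodeoxycholic acid is added at 50 uM final. After 16 h at 37 °C, LiveBLAzer B/G substrate is applied for 2 h at room temperature and fluorescence read.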

[5] = qHTS assay to identify small molecule agonists of the farnesoid-X-receptor (FXR) signaling pathway - cell viability counter screen (AID 743218); further: nearly all actives have a fitted effect of over 45% in size
Outline: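 Quantitative HTS counter screen measuring ATP-based viability via CellTiter-Glo luminescence in HEK 293T cells carrying a UAS-driven beta-lactamase reporter, after 16 h compound exposure at 37 C.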

[6] = molecular target: Bile acid receptor (Homo sapiens) (UniProt Q96RI1); experiment: qHTS assay to identify small molecule agonists of the farnesoid-X-receptor (FXR) signaling pathway (AID 743220; active means well fitted activation curve with a large enough effect in the signal ratio in the repeat runs, not every such curve was filed as active; the % refers to the signal ratio)
Outline: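 FXR-UAS-bla HEK 293T cells carrying a UAS-driven beta-lactamase reporter were plated for 5 h at 37C/5% CO2, then exposed to DMSO-dissolved Tox21 10K compounds for 16 h at 37C. A LiveBLAzer B/G FRET substrate was loaded for 2 h at room temperature before fluorescence reading.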

[7] = qHTS assay to identify small molecule antagonists of the farnesoid-X-receptor (FXR) signaling pathway - cell viability counter screen (AID 743221; active means well fitted cell-killing curve with a large enough effect in the repeat runs, not every such curve was filed as active; further: nearly all actives have a fitted effect of over 50% in size)
Outline: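 Here viability was scored by luminescence after CellTiter-Glo addition to wells already read for beta-lactamase. Prior treatment: compound plus CDCA (50 uM final), 16 h, 37 C, HEK 293T FXR-bla cells.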

[8] = qHTS assay to identify small molecule antagonists of the peroxisome proliferator-activated receptor delta (PPARd) signaling pathway - cell viability counter screen (AID 743213); further: nearly all actives have a fitted effect of over 50% in size
Outline: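 Same-well viability: cells pre-incubated 5 h, dosed with compound plus 300 nM L165041, kept 17 h at 37 C, FRET substrate 2 h RT, then CellTiter-Glo 30 min RT and luminescence.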

[9] = molecular target: Vitamin D3 receptor (Homo sapiens) (UniProt P11473); experiment: qHTS assay to identify small molecule agonists of the vitamin D receptor (VDR) signaling pathway (AID 743222; calls by dose curve)
Outline: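 Tox21 cell reporter format: VDR-bla line, 16 h compound exposure in 5% CO2 at 37C, then fluorescence intensity after 2 h with LiveBLAzer B/G FRET substrate.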

[10] = molecular target: Vitamin D3 receptor (Homo sapiens) (UniProt P11473); experiment: qHTS assay to identify small molecule antagonists of the vitamin D receptor (VDR) signaling pathway (AID 743223; active means well fitted inhibition curve with a large enough effect in the signal ratio in the repeat runs, not every such curve was filed as active; the % refers to the signal ratio)
Outline: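 Inhibition of agonist-driven VDR signalling is scored in VDR-bla cells: 3 nM final 1alpha,25-dihydroxyvitamin D3 plus compound, 16 h at 37C, then beta-lactamase detection by FRET substrate fluorescence after 2 h.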

Measured: Potency

Vitamin D3 receptor (Homo sapiens), sequence (P11473 whole entry, looked up): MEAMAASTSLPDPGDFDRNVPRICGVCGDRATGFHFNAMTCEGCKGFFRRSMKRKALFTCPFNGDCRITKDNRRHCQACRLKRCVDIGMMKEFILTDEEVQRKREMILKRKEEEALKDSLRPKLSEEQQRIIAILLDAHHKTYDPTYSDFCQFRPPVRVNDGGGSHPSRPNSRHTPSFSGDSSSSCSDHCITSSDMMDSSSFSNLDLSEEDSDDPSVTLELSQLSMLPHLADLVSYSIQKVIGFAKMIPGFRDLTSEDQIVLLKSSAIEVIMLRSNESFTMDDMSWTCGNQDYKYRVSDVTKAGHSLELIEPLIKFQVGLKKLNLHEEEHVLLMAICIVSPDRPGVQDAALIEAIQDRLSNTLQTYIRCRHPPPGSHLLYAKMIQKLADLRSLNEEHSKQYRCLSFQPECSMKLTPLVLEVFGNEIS
Bile acid receptor (Homo sapiens), sequence (Q96RI1 whole entry, looked up): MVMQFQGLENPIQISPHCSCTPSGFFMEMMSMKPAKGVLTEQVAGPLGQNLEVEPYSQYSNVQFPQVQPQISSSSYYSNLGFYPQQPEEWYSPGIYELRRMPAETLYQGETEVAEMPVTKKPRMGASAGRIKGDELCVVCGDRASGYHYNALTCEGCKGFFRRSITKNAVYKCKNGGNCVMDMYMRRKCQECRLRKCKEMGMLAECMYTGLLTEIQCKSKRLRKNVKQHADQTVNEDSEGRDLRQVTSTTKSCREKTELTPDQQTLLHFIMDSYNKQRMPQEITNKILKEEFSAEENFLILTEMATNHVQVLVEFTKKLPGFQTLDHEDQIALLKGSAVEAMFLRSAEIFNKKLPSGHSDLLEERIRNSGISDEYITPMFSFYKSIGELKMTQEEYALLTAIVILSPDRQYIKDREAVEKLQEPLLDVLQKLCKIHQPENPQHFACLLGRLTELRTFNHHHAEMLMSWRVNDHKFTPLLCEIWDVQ
Peroxisome proliferator-activated receptor delta (Homo sapiens), sequence (Q03181 whole entry, looked up): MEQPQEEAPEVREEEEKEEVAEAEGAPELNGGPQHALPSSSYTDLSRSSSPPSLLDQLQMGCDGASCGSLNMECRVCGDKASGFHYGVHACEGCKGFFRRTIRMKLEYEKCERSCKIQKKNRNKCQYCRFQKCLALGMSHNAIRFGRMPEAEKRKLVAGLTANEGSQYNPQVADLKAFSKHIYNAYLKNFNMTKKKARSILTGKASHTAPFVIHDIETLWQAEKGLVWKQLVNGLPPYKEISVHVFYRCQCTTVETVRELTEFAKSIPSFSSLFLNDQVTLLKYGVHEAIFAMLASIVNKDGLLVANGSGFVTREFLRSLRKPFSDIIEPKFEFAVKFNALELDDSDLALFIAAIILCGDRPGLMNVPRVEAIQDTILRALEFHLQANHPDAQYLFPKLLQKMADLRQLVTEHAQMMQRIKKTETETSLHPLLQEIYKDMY

Cc1cccc(C)c1N
not listed: [8] | [9] | [10]
inactive: all other assays above

CN(C)C(=O)Nc1cccc(C(F)(F)F)c1
not listed: [4] | [6]
inactive: all other assays above

Cc1ccccc1N
inactive: [1] | [2] | [8] | [3] | [5] | [7]

Clc1cnc(Oc2ccc(Oc3ncc(Cl)cc3Cl)cc2)c(Cl)c1
not listed: [5]
inactive: all other assays above

Cl[C@H]1OCCO[C@@H]1Cl
not listed: [9] | [10]
inactive: all other assays above

ClCCOCCCl
not listed: [9] | [10]
inactive: all other assays above

CNC(=O)O/N=C/C(C)(C)SC
not listed: [8] | [9] | [10]
inactive: all other assays above

CCOC(=O)CC(SP(=O)(OC)OC)C(=O)OCC (stereo not given)
not listed: [9] | [10]
inactive: all other assays above

COS(=O)(=O)OC
not listed: [4] | [6]
inactive: all other assays above

[N-]=[N+]=CC(=O)OC[C@H](N)C(=O)O
not listed: [8]
inactive: all other assays above

Nc1cc(Cl)cc(Cl)c1
inactive: all assays above

C[C@H]1C(=O)O[C@@H]2CCN3CC=C(COC(=O)[C@](C)(O)[C@]1(C)O)[C@H]23
inactive: all assays above

OCc1ccco1
inactive: all assays above

O=C(O)COc1ccccc1
not listed: [4] | [6]
inactive: all other assays above

Cc1cccc(C)c1NC(=O)CN1CCCC1=O
not listed: [9] | [10]
inactive: all other assays above

N#CN=C(N)N
not listed: [8]
inactive: all other assays above

CC12CC1(C)C(=O)N(c1cc(Cl)cc(Cl)c1)C2=O (stereo not given)
not listed: [3] | [4] | [6]
inactive: all other assays above

Cc1cccc(N)c1C
inactive: all assays above

O=C(O)C1C(C(=O)O)C2(Cl)C(Cl)=C(Cl)C1(Cl)C2(Cl)Cl (stereo not given)
not listed: [9] | [10]
inactive: all other assays above

Cc1cc(O)ccc1Cl
not listed: [8]
inactive: all other assays above

COC(=O)Nc1cccc(OC(=O)Nc2cccc(C)c2)c1
not listed: [8] | [9] | [10]
inactive: all other assays above

CN(C)C(=O)Cl
not listed: [4] | [6]
inactive: all other assays above

Cc1cc(Cl)ccc1OC(C)C(=O)O (stereo not given)
inactive: [1] | [2] | [8] | [3] | [5] | [7]

Oc1c(Br)cc(Br)cc1Br
inactive: [1] | [2] | [8] | [3] | [5] | [7]

CCSC(=O)N1CCCCCC1
not listed: [4] | [6]
inactive: all other assays above

OC[C@@H](O)[C@H]1O[C@@H]2O[C@H](C(Cl)(Cl)Cl)O[C@@H]2[C@H]1O
inactive: [1] | [2] | [8] | [3] | [5] | [7]

OCC(O)CCl (stereo not given)
not listed: [4] | [6]
inactive: all other assays above

COP(=S)(OC)Oc1ccc(SC)c(C)c1
not listed: [4] | [6]
inactive: all other assays above

Nc1cccc(Cl)c1
not listed: [8]
inactive: all other assays above

Cc1cccc(N)c1
not listed: [4] | [6]
inactive: all other assays above

O=[N+]([O-])c1ccc(Cl)c(Cl)c1
not listed: [1]
inactive: all other assays above

C=CC(=O)OCC(CC)CCCC (stereo not given)
inactive: [1] | [5] | [7] | [9]

CCOP(=S)(OCC)Oc1ccc([N+](=O)[O-])cc1
inactive: [1] | [2] | [3] | [5] | [7]

Cc1ccc(O)c(C)c1
inactive: [1] | [2] | [3] | [5] | [7]

C=CC#N
inactive: [1] | [8] | [5] | [7] | [9] | [10]

CC(C)CCCCCCOC(=O)c1ccccc1C(=O)OCCCCCCC(C)C
not listed: [8]
inactive: all other assays above

OCCCCO
not listed: [2] | [3]
inactive: all other assays above

O=S(=O)(O)OOS(=O)(=O)O
not listed: [4] | [6] | [8]
inactive: all other assays above

CNC(=O)O/N=C/C(C)(C)S(C)(=O)=O
inactive: [1] | [8] | [5] | [7]

NNc1ccccc1
inactive: [1] | [8] | [5] | [7]

Cc1ccc(N)cc1
inactive: [1] | [8] | [5] | [7]

CNc1cnn(-c2cccc(C(F)(F)F)c2)c(=O)c1Cl
not listed: [1]
inactive: all other assays above
